According to a collection of fitness landscapes (doi:10.1016/j.celrep.2020.107928):
In all, about 81,000 sequences were measured (“one-hybrid fitness for binding parS DNA”: median about -0.17, highest 2% from about 0.51 on). The sample as a whole holds a higher share of the highest values than the screen did.

B1: Caulobacter ParB omega fusion; a variant is named by its letters at X, in order, B8GW30 (parent)
chain: MESVVVGEPGMSEGRRGLGRGLSALLGEVDAAPAQAPGEQLGGSREAPIEILQRNPDQPRRTFREEDLEDLSNSIREKGVLQPILVRPSPDTAGEYQIVAGERAWRAAQRAGLKTVPIMVRELDDLAVLEIGIIENVQRADLNVLEEALSYKVLMEKFERTQENIAQTIGKSXSHVANXMRLLXLPDEVQSYLVSGELTAXHARAIAAAADPVALAKQIIEGGLSVRETEALARKAPNLSAGKSKGGRPPRVKDTDTQALESDLSSVLGLDVSIDHRGSTGTLTITYATLEQLDDLCNRLTRGI

Variants of: B1
Test: one-hybrid fitness for binding parS DNA (scaled: cognate 1, non-cognate 0); higher = stronger binding
Settings: with parS DNA site
Outline: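 Bacterial one-hybrid selection in E. coli USO rpoZ- hisB- pyrF- with a HIS3 reporter carrying the site 19 bp from the promoter, screening Caulobacter ParB libraries with four specificity codons randomised (NNS). Cells grew 48 hours at 37°C on M9-minus-histidine plus 0.1 mM IPTG and 5 mM 3-AT. Plasmids before and after selection were Illumina-sequenced, three replicate libraries pooled, and variants under 10 reads dropped. Fitness is the log change in variant-to-wild-type read ratio, rescaled to cognate 1, non-cognate 0.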

Row | Variant | one-hybrid fitness for binding parS DNA
1 | QHDH | ≤ 0.2
2 | KIRG | ≤ 0.2
3 | MVRP | ≤ 0.2
4 | RAFT | 0.847
5 | RAAT | 0.909
6 | RAAK | ≤ 0.2
7 | RAAF | 0.242
8 | RAFH | 0.204
9 | RAFD | ≤ 0.2
10 | CANR | ≤ 0.2
11 | WEPV | ≤ 0.2
12 | HEHL | ≤ 0.2
13 | CTTW | ≤ 0.2
14 | FEAS | ≤ 0.2
15 | RTAA | 0.579
16 | DTAA | ≤ 0.2
17 | RTFA | 0.592
18 | DTFA | ≤ 0.2
19 | QTHE | ≤ 0.2
20 | PSQT | ≤ 0.2
21 | QCPA | ≤ 0.2
22 | YTPS | ≤ 0.2
23 | KLFA | ≤ 0.2
24 | RLFA | 0.606

Row | Variant | one-hybrid fitness for binding parS DNA
25 | RLAA | 0.582
26 | NLAA | ≤ 0.2
27 | DLFA | ≤ 0.2
28 | DLAA | ≤ 0.2
29 | IAKG | ≤ 0.2
30 | FVAR | ≤ 0.2
31 | NFIG | ≤ 0.2
32 | RFIH | ≤ 0.2
33 | RFPG | 0.502
34 | RFIS | 0.777
35 | RFIP | ≤ 0.2
36 | RFPC | 0.424
37 | RFIC | 0.657
38 | RFID | ≤ 0.2
39 | RFIG | 0.685
40 | RFWN | ≤ 0.2
41 | RFWS | 0.836
42 | RFWP | ≤ 0.2
43 | EHMG | ≤ 0.2
44 | LHVL | ≤ 0.2
45 | AIIN | ≤ 0.2
46 | FIYG | ≤ 0.2
47 | PRHT | ≤ 0.2
48 | KCHS | ≤ 0.2

Row | Variant | one-hybrid fitness for binding parS DNA
49 | KAGT | ≤ 0.2
50 | QCPW | ≤ 0.2
51 | RFLN | 0.415
52 | RFPS | 0.551
53 | RFRS | 0.954
54 | RFRN | 0.429
55 | RFYD | ≤ 0.2
56 | RFYS | 1.01
57 | RFLD | ≤ 0.2
58 | RFPH | ≤ 0.2
59 | RFRD | ≤ 0.2
60 | RFLS | 0.997
61 | RFYP | ≤ 0.2
62 | RFPD | ≤ 0.2
63 | PVIC | ≤ 0.2
64 | MHEG | ≤ 0.2
65 | VPDG | ≤ 0.2
66 | LNYC | ≤ 0.2
67 | HRFQ | ≤ 0.2
68 | VPPW | ≤ 0.2
69 | KFQA | ≤ 0.2
70 | DFQA | ≤ 0.2
71 | RFYA | 0.578
72 | RFPA | ≤ 0.2

Row | Variant | one-hybrid fitness for binding parS DNA
73 | RFCA | 0.518
74 | NFRA | ≤ 0.2
75 | RFRA | 0.602
76 | RFQA | 0.579
77 | SFRA | ≤ 0.2
78 | RFIA | 0.373
79 | ANER | ≤ 0.2
80 | NGTK | ≤ 0.2
81 | GATP | ≤ 0.2
82 | TTRY | ≤ 0.2
83 | HALT | ≤ 0.2
84 | WTPL | ≤ 0.2
85 | KHYV | ≤ 0.2
86 | QFRS | ≤ 0.2
87 | DFDT | ≤ 0.2
88 | RFHT | 0.853
89 | RFHD | ≤ 0.2
90 | RFWD | ≤ 0.2
91 | RFWT | 0.649
92 | DFHT | ≤ 0.2
93 | RFGP | ≤ 0.2
94 | NFGT | ≤ 0.2
95 | RFDR | ≤ 0.2
96 | NFWT | ≤ 0.2

Row | Variant | one-hybrid fitness for binding parS DNA
97 | RFGT | 0.775
98 | RFDT | 0.693
99 | FTEL | ≤ 0.2
100 | WFGR | ≤ 0.2
101 | AVPM | ≤ 0.2
102 | IHAA | ≤ 0.2
103 | GDDN | ≤ 0.2
104 | RFPT | 0.376
105 | NFST | ≤ 0.2
106 | RFRT | 0.9
107 | RFYT | 0.801
108 | RFST | 0.841
109 | RFSN | 0.377
110 | RFIT | 0.508
111 | RFRH | 0.219
112 | RFCT | 0.725
113 | SFCT | ≤ 0.2
114 | NFRT | ≤ 0.2
115 | RFCR | ≤ 0.2
116 | SRLA | ≤ 0.2
117 | RPYM | ≤ 0.2
118 | QLWS | ≤ 0.2
119 | QWRP | ≤ 0.2
120 | YTDG | ≤ 0.2

Row | Variant | one-hybrid fitness for binding parS DNA
121 | VYTC | ≤ 0.2
122 | AQSP | ≤ 0.2
123 | FRLV | ≤ 0.2
124 | MRTY | ≤ 0.2
125 | DFLT | ≤ 0.2
126 | RFNN | 0.411
127 | RFQP | ≤ 0.2
128 | RFLT | 0.75
129 | RFQD | ≤ 0.2
130 | RFNT | 0.862
131 | RFLP | ≤ 0.2
132 | RFNP | ≤ 0.2
133 | RFQT | 0.8
134 | WYGN | ≤ 0.2
135 | YMRM | ≤ 0.2
136 | YQRV | ≤ 0.2
137 | AIED | ≤ 0.2
138 | TPRA | ≤ 0.2
139 | QTSF | ≤ 0.2
140 | AAYQ | ≤ 0.2
141 | WMAR | ≤ 0.2
142 | RVLY | 0.508
143 | RVVY | 0.413
144 | RVDY | 0.427

Row | Variant | one-hybrid fitness for binding parS DNA
145 | RVRY | 0.583
146 | RVYY | 0.495
147 | RCLY | 0.49
148 | RVKY | 0.664
149 | TIST | ≤ 0.2
150 | CHTY | ≤ 0.2
151 | TCYR | ≤ 0.2
152 | QKCY | ≤ 0.2
153 | TNVQ | ≤ 0.2
154 | CETD | ≤ 0.2
155 | ADRH | ≤ 0.2
156 | QVQF | ≤ 0.2
157 | RRIN | 0.304
158 | RRRH | 0.592
159 | RRDH | ≤ 0.2
160 | RRIS | 0.753
161 | RRYH | ≤ 0.2
162 | RRIH | ≤ 0.2
163 | RRWS | 0.772
164 | RRYS | 0.68
165 | RRWP | ≤ 0.2
166 | RRWD | ≤ 0.2
167 | RRYD | ≤ 0.2
168 | RRYP | ≤ 0.2

Row | Variant | one-hybrid fitness for binding parS DNA
169 | VFKT | ≤ 0.2
170 | HRKK | ≤ 0.2
171 | QLWG | ≤ 0.2
172 | RFHY | 0.462
173 | RRRS | 0.67
174 | RRLS | 0.701
175 | RRLN | 0.396
176 | RRPS | 0.757
177 | RRRP | 0.203
178 | RRPN | 0.246
179 | RRLD | ≤ 0.2
180 | RRPD | ≤ 0.2
181 | RRRD | ≤ 0.2
182 | MLQR | ≤ 0.2
183 | HTWN | ≤ 0.2
184 | YCLV | ≤ 0.2
185 | VKKI | ≤ 0.2
186 | VDFT | ≤ 0.2
187 | LALR | ≤ 0.2
188 | QPAK | ≤ 0.2
189 | VVMR | ≤ 0.2
190 | VDRK | ≤ 0.2
191 | NEFY | ≤ 0.2
192 | RKLD | ≤ 0.2

Row | Variant | one-hybrid fitness for binding parS DNA
193 | RKIS | 0.958
194 | RKLP | ≤ 0.2
195 | RKPS | 0.682
196 | RKPH | ≤ 0.2
197 | RKYP | ≤ 0.2
198 | RKYH | ≤ 0.2
199 | RKYS | 0.857
200 | RKIP | ≤ 0.2
201 | RKPN | ≤ 0.2
202 | RKLS | 0.876
203 | RKID | ≤ 0.2
204 | AWGT | ≤ 0.2
205 | HHGR | ≤ 0.2
206 | DVDS | ≤ 0.2
207 | SCTT | ≤ 0.2
208 | KNMC | ≤ 0.2
209 | RKRN | 0.347
210 | RKWN | 0.364
211 | RKRS | 0.747
212 | RKWS | 0.955
213 | RKRH | ≤ 0.2
214 | RKWD | ≤ 0.2
215 | IFGG | ≤ 0.2
216 | PIND | ≤ 0.2

Row | Variant | one-hybrid fitness for binding parS DNA
217 | RSLF | 0.228
218 | RMLF | 0.238
219 | RPLG | ≤ 0.2
220 | RLLG | 1.02
221 | RDLG | ≤ 0.2
222 | RLLR | ≤ 0.2
223 | RLLM | 0.372
224 | RMLM | 0.363
225 | RSLG | 0.987
226 | RELG | 0.217
227 | RCLG | 1.01
228 | RMLG | 1.01
229 | LDYT | ≤ 0.2
230 | HWFG | ≤ 0.2
231 | EKQG | ≤ 0.2
232 | CHLC | ≤ 0.2
233 | FSIV | ≤ 0.2
234 | ATPA | ≤ 0.2
235 | KWRR | ≤ 0.2
236 | QQPM | ≤ 0.2
237 | ALLC | ≤ 0.2
238 | TRRD | ≤ 0.2
239 | NQPG | ≤ 0.2
240 | PPRF | ≤ 0.2

Row | Variant | one-hybrid fitness for binding parS DNA
241 | RILK | ≤ 0.2
242 | RILG | 0.993
243 | RILF | 0.269
244 | YPTC | ≤ 0.2
245 | MMSV | ≤ 0.2
246 | EQTA | ≤ 0.2
247 | ACKY | ≤ 0.2
248 | RNEC | 0.613
249 | RNEN | ≤ 0.2
250 | RNED | ≤ 0.2
251 | RNEP | ≤ 0.2
252 | RNEI | ≤ 0.2
253 | RNEY | ≤ 0.2
254 | RNEH | ≤ 0.2
255 | RNEG | 0.677
256 | RNES | 0.776
257 | FPSI | ≤ 0.2
258 | MKLG | ≤ 0.2
259 | VKMN | ≤ 0.2
260 | KPPS | ≤ 0.2
261 | RANC | 0.98
262 | RANR | ≤ 0.2
263 | RADQ | ≤ 0.2
264 | RANK | ≤ 0.2

Row | Variant | one-hybrid fitness for binding parS DNA
265 | RADF | ≤ 0.2
266 | RADC | 0.856
267 | QRLS | ≤ 0.2
268 | RCPM | 0.203
269 | QMWS | ≤ 0.2
270 | SDGC | ≤ 0.2
271 | MATR | ≤ 0.2
272 | VQVL | ≤ 0.2
273 | PGTH | ≤ 0.2
274 | KCMT | ≤ 0.2
275 | GHPI | ≤ 0.2
276 | YKKF | ≤ 0.2
277 | RSLP | ≤ 0.2
278 | RILN | 0.422
279 | RSLH | 0.207
280 | RILD | ≤ 0.2
281 | RILT | 0.89
282 | RMLP | ≤ 0.2
283 | RMLT | 0.974
284 | RSLT | 0.846
285 | RDLT | ≤ 0.2
286 | RPLT | ≤ 0.2
287 | RMLD | ≤ 0.2
288 | RCLT | 0.966

Row | Variant | one-hybrid fitness for binding parS DNA
289 | QFVS | ≤ 0.2
290 | EYRS | ≤ 0.2
291 | FKLR | ≤ 0.2
292 | GPRL | ≤ 0.2
293 | HRFW | ≤ 0.2
294 | QVAA | ≤ 0.2
295 | QNKG | ≤ 0.2
296 | GITA | ≤ 0.2
297 | YHLM | ≤ 0.2
298 | YQRH | ≤ 0.2
299 | STFL | ≤ 0.2
300 | RKSE | ≤ 0.2
301 | PSQM | ≤ 0.2
302 | HSHL | ≤ 0.2
303 | RHLP | ≤ 0.2
304 | RTLK | ≤ 0.2
305 | RHLT | 0.834
306 | RTLT | 0.936
307 | RHLN | 0.376
308 | RTLF | 0.267
